From PubChem
Most compounds without a hit are left out; they make up all but 10% or so of the library.
G9a block = qHTS Assay for Inhibitors of Histone Lysine Methyltransferase G9a | Histone-lysine N-methyltransferase EHMT2 (Homo sapiens), Q96KQ7 | G9a H3K9 monomethylation, AlphaScreen, 2 h | Potency, µM (top dose mostly 102 µM), inactives show at the top dose activity, negative = inhibition, hits mostly inhibitors | 8.8% of 350,000 active; also: % is scaled to controls: 0 for no effect and ±100 for the full control effect; nearly all actives have a fitted effect of over 75% in size
Target sequence (Q96KQ7 913-1193 limits assumed): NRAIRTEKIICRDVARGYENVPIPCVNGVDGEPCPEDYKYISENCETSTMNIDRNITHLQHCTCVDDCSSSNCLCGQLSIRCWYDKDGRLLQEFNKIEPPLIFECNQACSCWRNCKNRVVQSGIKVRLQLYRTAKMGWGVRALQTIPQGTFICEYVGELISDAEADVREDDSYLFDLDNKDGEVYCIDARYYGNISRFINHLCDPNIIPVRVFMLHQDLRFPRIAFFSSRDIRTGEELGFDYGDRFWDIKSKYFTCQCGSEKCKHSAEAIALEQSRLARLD
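Chemiluminescent proximity detection of H3K9 monomethylation, read after 10 min bead incubation in the dark. Reaction: 20 nM G9a, 500 nM biotin-H3K9 peptide, 20 uM SAM cofactor, 2 h, room temperature, following 15 min enzyme-compound preincubation.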
GLS inhibitor = qHTS for Inhibitors of Glutaminase (GLS); GLS enzymatic activity, qHTS titration; Glutaminase kidney isoform, mitochondrial (Homo sapiens), O94925; Potency, µM (titrated, usually from 45.5 µM), for inactives: at the highest dose activity change, negative = inhibition, most hits filed as inhibitors; 0.21% of 410,000 active; also: % is scaled to controls: 0 for no effect and ±100 for the full control effect
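Read-out is an Amplex red fluorescence increase coupled through glutamate oxidase and HRP, measured before and after 30 min room-temperature incubation. hKGA is in 45 mM KH2PO4 (pH 8.2) with 0.02% Tween-20; glutamine added as 1mM solution.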
BAZ2B inh = qHTS Assay for Inhibitors of BAZ2B; AlphaScreen BAZ2B-H3K14Ac peptide displacement; Potency, µM (doses to about 114 µM), inactives show at the top dose activity change, negative = inhibition, hits mostly inhibitors; 4.4% of 360,000 active; AID 504333, 2011; also: % is scaled to controls: 0 for no effect and ±100 for the full control effect; nearly all actives have a fitted effect of over 60% in size
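Protein-peptide AlphaScreen: BAZ2B 50 nM, b-H3K14Ac 50 nM, 1x PBS pH 7.4 + 0.01% Tween-20. Preincubation 30 min RT; cpd 30 min RT (top 110 uM); beads 20 min RT, light-protected.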
JMJD2A Tudor inh = qHTS Assay for Inhibitors of JMJD2A-Tudor Domain; Potency, µM (doses to about 114 µM), inactives show at the top dose activity change, negative = inhibition, hits mostly inhibitors; AlphaScreen JMJD2A-Tudor / H3K4me3 peptide binding; 4.4% of 390,000 active; also: % is scaled to controls: 0 for no effect and ±100 for the full control effect; nearly all actives have a fitted effect of over 50% in size
HP1b chromo inh = HTS for Inhibitors of HP1-beta Chromodomain Interactions with Methylated Histone Tails; Potency, µM (doses to about 114 µM), without a hit: top-dose activity change, negative = inhibition, usual class: inhibitors; 0.56% of 390,000 active; AID 540317, 2011; AlphaScreen HP1-beta / biotin-H3K9me3 peptide binding; also: nearly all actives have a fitted effect of over 70% in size
Target sequence (P83916 whole entry, looked up): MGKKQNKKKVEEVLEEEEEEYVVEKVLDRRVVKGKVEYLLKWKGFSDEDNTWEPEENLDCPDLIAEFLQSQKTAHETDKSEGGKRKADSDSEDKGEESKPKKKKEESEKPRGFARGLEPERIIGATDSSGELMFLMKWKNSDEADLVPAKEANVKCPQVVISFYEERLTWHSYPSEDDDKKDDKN
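AlphaScreen: HP1-beta (50 nM) preformed 30 min with biotin-H3(1-18)K9me3 peptide (50 nM) in PBS pH 7.4, 0.01% Tween-20. Compound added for 30 min at RT, then streptavidin donor/nickel chelate acceptor beads (10 ug/mL) for 30 min.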
* hit, by the source's call; ! = not confirmed by another sample; [ ] = another dose, or the depositor's remark. Calls follow the shape of the dose curve; as a rule, active = well fitted curve in the direction sought with a large enough effect; inconclusive = small, poorly fitted or top-dose-only effect, or another doubt; inactive = no such curve, though single readings can be large; an effect the other way counts as inactive or inconclusive. Potency is read from the fitted curve at half-maximal effect.

How did O=C(c1cc(-c2ccccc2)on1)N1CCC2(CC1)OCCO2 do in these assays?
G9a block: -3%; BAZ2B inh: -11%

How did COC(=O)C1=C(c2ccc(OC(F)(F)F)cc2)C[C@@H]2CC[C@H]1N2C(=O)NCCCOC(C)C do in these assays?
G9a block: -6%[2.33 µM]; GLS inhibitor: -7%; BAZ2B inh: -28%; JMJD2A Tudor inh: -16%; HP1b chromo inh: 34%

How did CN1/C(=C\C=C\C2=[N+](C)c3ccc4ccccc4c3C2(C)C)C(C)(C)c2ccccc21 do in these assays?
G9a block: 10µM*; BAZ2B inh: 4.5µM*

Results for CCCCn1c(-c2nn(C)cc2Cl)n[nH]c1=S ?
G9a block: 13µM*; GLS inhibitor: -10%; BAZ2B inh: -2%[57.1 µM]; JMJD2A Tudor inh: 7.9µM*; HP1b chromo inh: 3%

Results for COc1cc(C=C2C(=O)NC(=O)NC2=O)cc(OC)c1OC ?
G9a block: 22%[2.33 µM]; GLS inhibitor: 0%; BAZ2B inh: -10%; JMJD2A Tudor inh: -9%; HP1b chromo inh: 19%

What do the screens show for `CC1CCCN(CC(=O)N2CCCc3ccccc32)C1` (centres undefined)?
G9a block: -1%[59 µM]; GLS inhibitor: -7%; BAZ2B inh: 13%; JMJD2A Tudor inh: 1%; HP1b chromo inh: 24%

What do the screens show for `CN1C(=O)N(C)C(=O)C2(Cc3cc(N)ccc3N3CCN(c4ccccc4F)CC32)C1=O` (centres undefined)?
G9a block: 28µM*; BAZ2B inh: 50µM*

How did CN(C)c1ccccc1 do in these assays?
GLS inhibitor: 1%

What do the screens show for `Cc1oc(-c2cccc(Cl)c2)nc1CN1CCC(C(=O)NCCCN2CCN(c3cccc(Cl)c3)CC2)CC1`?
G9a block: inconclusive; GLS inhibitor: 0%; BAZ2B inh: 28µM*; JMJD2A Tudor inh: 32µM*; HP1b chromo inh: -8%

What do the screens show for `Cc1cc(C=C2C(=O)N(C)C(=S)N(C)C2=O)c(C)n1C1CCCCC1`?
G9a block: 35µM*; GLS inhibitor: -2%; BAZ2B inh: inconclusive; JMJD2A Tudor inh: -36%; HP1b chromo inh: 7%

Results for C[C@]12CCC(OC(=O)CCC(=O)O)CC1=CCC1C2CC[C@]2(C)C(=O)CCC12 (some centres undefined) ?
G9a block: inconclusive; GLS inhibitor: -8%; BAZ2B inh: -2%; JMJD2A Tudor inh: -8%; HP1b chromo inh: 7%

Results for COC(=O)C1=C(c2c(C)noc2C)C[C@@H]2CC[C@H]1N2C(=O)NCCO ?
G9a block: 15%[2.33 µM]; GLS inhibitor: 9%; BAZ2B inh: -5%; JMJD2A Tudor inh: -20%; HP1b chromo inh: 33%

Results for COCCN1C(=O)NC(=O)/C(=C\c2ccc(Br)cc2)C1=O ?
G9a block: 45µM*; GLS inhibitor: -16%; BAZ2B inh: -5%; JMJD2A Tudor inh: inconclusive; HP1b chromo inh: 11%

What do the screens show for `CN1CCC(O)(c2ccc(F)cc2)C(C(=O)c2ccc(F)cc2)C1` (centres undefined)?
G9a block: inconclusive; GLS inhibitor: 9%

How did O=C1NC(=O)C(=Cc2ccc(OCCOc3ccc([N+](=O)[O-])cc3)cc2)C(=O)N1 do in these assays?
G9a block: 22µM*; GLS inhibitor: inconclusive; BAZ2B inh: 45µM*; JMJD2A Tudor inh: 50µM*; HP1b chromo inh: -4%

What do the screens show for `CC(N)Cc1c[nH]c2ccc(OCc3cccs3)cc12` (centres undefined)?
G9a block: 21%[59 µM]; GLS inhibitor: -6%; JMJD2A Tudor inh: inconclusive; HP1b chromo inh: -8%

Results for Cn1cnc(CCN)c1 ?
G9a block: 7.9µM*!; GLS inhibitor: 3%; JMJD2A Tudor inh: 14µM*; HP1b chromo inh: 17%

Results for Clc1ccc(COC(Cn2ccnc2)c2ccc(Cl)cc2Cl)cc1 (centres undefined) ?
G9a block: -28%[2.33 µM]; GLS inhibitor: -3%; BAZ2B inh: 25µM*; JMJD2A Tudor inh: inconclusive; HP1b chromo inh: -20%

How did COc1cc(C(c2c(O)c3ccccc3oc2=O)c2c(C)n(C)n(-c3ccccc3)c2=O)ccc1OCC(=O)O (centres undefined) do in these assays?
G9a block: 2%[59 µM]; GLS inhibitor: 2%; BAZ2B inh: -18%; JMJD2A Tudor inh: -17%; HP1b chromo inh: 50%

Results for COc1ccc(-c2c3c(=O)n(C)c(=O)n(C)c3c3n2-c2ccccc2NC3c2ccccc2OC)cc1 (centres undefined) ?
G9a block: inconclusive; GLS inhibitor: 2%; BAZ2B inh: -5%; JMJD2A Tudor inh: -13%; HP1b chromo inh: 28%

What do the screens show for `O=[N+]([O-])c1nccn1CC(O)CN1CC1` (centres undefined)?
GLS inhibitor: 4%

How did Cc1ccc2c(=O)n(-c3cccc(Cl)c3)c(=O)[nH]c2c1 do in these assays?
G9a block: inconclusive; GLS inhibitor: -21%; BAZ2B inh: 0%; JMJD2A Tudor inh: -8%; HP1b chromo inh: 41%

Results for CCOC(=O)N1CCC(NC(=O)CCc2nc(C3=CCN(C)CC3)no2)CC1 ?
G9a block: inconclusive; GLS inhibitor: -15%; BAZ2B inh: 79µM*; JMJD2A Tudor inh: -6%; HP1b chromo inh: 13%

How did CCCN1CCc2cccc3c2[C@H]1Cc1ccc(O)c(O)c1-3 do in these assays?
G9a block: 1.7µM*; GLS inhibitor: inconclusive; JMJD2A Tudor inh: 22µM*; HP1b chromo inh: 16µM*

How did COc1ccc(NC2=NCC(C)S2)cc1 (centres undefined) do in these assays?
G9a block: inconclusive; GLS inhibitor: 0%; BAZ2B inh: -18%; JMJD2A Tudor inh: -6%; HP1b chromo inh: 23%

Results for O=C1NC(=O)N(Cc2ccccc2)C(=O)/C1=C/c1cnc(-c2ccccc2)nc1 ?
G9a block: 10µM*; GLS inhibitor: -3%; BAZ2B inh: -34%; JMJD2A Tudor inh: 79µM*; HP1b chromo inh: -6%

How did CCOC(=O)CCCc1cc[c]([Sb](=[O])([OH])[OH])cc1 do in these assays?
JMJD2A Tudor inh: 0.71µM*; HP1b chromo inh: 1.3µM*

How did CCN1CCN(c2ccc([N+](=O)[O-])cc2C=C2C(=O)NC(=O)NC2=O)CC1 do in these assays?
G9a block: inconclusive; GLS inhibitor: 2%; BAZ2B inh: 1%; JMJD2A Tudor inh: -11%; HP1b chromo inh: inconclusive
